# “And” between values parts separate entries of the source, which are not always exact repeats. Equal entries are not always repeated. Results filed as inconclusive are left out. Entries that show only a call come without a potency. Some structures have more than one record in an assay (separate samples or runs), and their calls can disagree. The source made the active and inactive calls. Unless noted, calls follow the shape of the dose curve; as a rule, active = well fitted curve in the direction sought with a large enough effect in the repeat runs; inconclusive = weak or mixed curves; inactive = no such curve, though single readings can be large; an effect the other way counts as inactive or inconclusive.
# Experiments:
# [1] = qHTS RealTime-Glo MT Cell Viability Assay in HepG2 cells - 16 hour (AID 1224885); also: nearly all actives have a fitted effect of over 50% in size
# Procedure, shortened: (§1)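 Cell number in HepG2 cultures estimated from NanoLuc luminescence generated by metabolic reduction of a prosubstrate by living cells. The homogeneous, nonlytic format allowed repeated reads at 0, 8, 16, 24, 32 and 40 h of compound exposure.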
# [2] = qHTS RealTime-Glo MT Cell Viability Assay in HEK293 cells - 24 hour (AID 1224886); also: nearly all actives have a fitted effect of over 50% in size; also: potency is read from the fitted curve at half-maximal effect
# Procedure, shortened: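 Homogeneous bioluminescent viability format in HEK293 cells (600 cells/well). Following 5 h at 37 C/5% CO2, 23 nL compound was pintooled; the signal was measured repeatedly during 40 h incubation.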
# [3] = qHTS RealTime-Glo MT Cell Viability Assay in HEK293 cells - 8 hour (AID 1224887); also: top concentration of the series differs between compounds; nearly all actives have a fitted effect of over 50% in size
# Procedure, shortened: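 HEK293 cells mixed with RealTime-Glo reagents (NanoLuc plus cell-permeant prosubstrate) at 600 cells/well, preincubated 5 h at 37 C/5% CO2, then given 23 nL compound in DMSO. Nonlytic luminescence from viable cells was read at 0, 8, 16, 24, 32 and 40 h.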
# [4] = A CellTox Green Cytotoxicity Assay to monitor cytotoxicity in HEK293 cells - 16 hour (AID 1224888); also: nearly all actives have a fitted effect of over 35% in size
# Procedure, shortened: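 HEK293 cells premixed with CellTox Green dye were seeded at 600 cells/well and left 5 h at 37 C/5% CO2 before pin transfer of 23 nL compound in DMSO. Fluorescence from dye bound to dead-cell DNA was read during 40 h treatment.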
# [5] = qHTS RealTime-Glo MT Cell Viability Assay in HepG2 cells - 0 hour (AID 1224889); also: nearly all actives have a fitted effect of over 50% in size
# Procedure, shortened: as §1
# [6] = A CellTox Green Cytotoxicity Assay to monitor cytotoxicity in HepG2 cells - 8 hour (AID 1224890); also: nearly all actives have a fitted effect of over 45% in size; also: potency is read from the fitted curve at half-maximal effect
# Procedure, shortened: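 HepG2 cells were seeded together with the CellTox Green dye at 600 cells/well, left 5 h at 37 C/5% CO2, then given compounds in DMSO. Fluorescence from dye bound to dead-cell DNA was read repeatedly over 40 h of treatment at 37 C.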
# [7] = qHTS assay to identify small molecule antagonists of the androgen receptor (AR) signaling pathway using the MDA cell line in the presence of 0.5 nM R1881 - cell viability counter screen (AID 1259242); also: nearly all actives have a fitted effect of over 45% in size
# Procedure, shortened: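 MDA-kb2 cells (human breast carcinoma, stably carrying MMTV-luciferase reporter) were exposed to compounds with 0.5 nM R1881 (final) for 16 hr at 37C, 0% CO2; viability then read as live-cell protease fluorescence (CellTiter-Fluor, 30 min) in the same wells.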
# [8] = molecular target: Estrogen receptor (Homo sapiens) (UniProt P03372); test: qHTS assay to identify small molecule antagonists of the estrogen receptor alpha (ER-alpha) signaling pathway using the BG1 cell line in the presence of 0.1 nM 17-beta-estradiol (AID 1259244); also: nearly all actives have a fitted effect of over 50% in size; also: potency is read from the fitted curve at half-maximal effect
# Sequence of Estrogen receptor (Homo sapiens) (P03372 whole entry, looked up): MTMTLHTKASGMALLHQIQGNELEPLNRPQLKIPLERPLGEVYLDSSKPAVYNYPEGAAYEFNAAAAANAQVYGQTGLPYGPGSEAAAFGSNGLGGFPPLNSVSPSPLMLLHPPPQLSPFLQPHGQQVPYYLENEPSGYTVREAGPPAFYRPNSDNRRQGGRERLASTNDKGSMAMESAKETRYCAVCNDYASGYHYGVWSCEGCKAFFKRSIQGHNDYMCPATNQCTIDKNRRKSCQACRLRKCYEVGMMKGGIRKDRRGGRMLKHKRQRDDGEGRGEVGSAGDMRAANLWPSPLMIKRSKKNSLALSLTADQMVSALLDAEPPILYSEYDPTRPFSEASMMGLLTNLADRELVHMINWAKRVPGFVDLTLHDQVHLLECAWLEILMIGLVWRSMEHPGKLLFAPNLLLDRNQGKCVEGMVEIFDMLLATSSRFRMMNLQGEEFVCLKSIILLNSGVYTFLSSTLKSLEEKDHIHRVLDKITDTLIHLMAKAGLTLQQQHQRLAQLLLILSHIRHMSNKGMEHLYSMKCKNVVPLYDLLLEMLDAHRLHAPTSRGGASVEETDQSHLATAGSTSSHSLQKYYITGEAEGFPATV
# Procedure, shortened: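 VM7Luc4E2 cells (endogenous full-length ER-alpha, stable 4xERE-luciferase) were grown 5 days in phenol red-free medium with charcoal-stripped FBS, then exposed 22 h at 37C to compounds plus 0.1 nM (final) 17beta-estradiol; ONE-Glo luminescence read-out.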
# [9] = qHTS assay to identify small molecule HDAC inhibitors (AID 1259364); also: top concentration of the series differs between compounds; nearly all actives have a fitted effect of over 45% in size
# Procedure, shortened: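 Wild-type HCT-116 cells were plated overnight, exposed to compounds for 2 h at 37 °C, then given HDAC-Glo class I/II luminogenic reagent for 30 min at room temperature before luminescence was read.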
# [10] = qHTS assay to identify small molecule HDAC inhibitors - cell viability counter screen (AID 1259365)
# Procedure, shortened: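 After overnight seeding at 1,500 cells per well, wild-type HCT-116 cultures took up compounds in DMSO for 2hr at 37 C. Viable cell content came from luminescence with CellTiter-Glo.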
# [11] = qHTS assay to identify small molecule agonists of the sonic hedgehog signaling (Shh) pathway - cell viability counter screen (AID 1259366); also: nearly all actives have a fitted effect of over 50% in size; also: potency is read from the fitted curve at half-maximal effect
# Procedure, shortened: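 Same-well cytotoxicity read. Gli1-Luc reporter 3T3 cells; compounds 24hr, 37C/5% CO2; CellTiter-Fluor fluorescence.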
# [12] = qHTS assay to identify small molecule antagonists of the sonic hedgehog signaling (Shh) pathway - cell viability counter screen (AID 1259367); also: nearly all actives have a fitted effect of over 55% in size; also: potency is read from the fitted curve at half-maximal effect
# Procedure, shortened: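 NIH/3T3-derived Gli1-Luc reporter cells, 2,000/well, plated 4 hr before compound addition, then stimulated with conditioned medium for 24 hr at 37C. Viability measured in the same wells by CellTiter-Fluor fluorescence, reagent added at 23 hr for 1 hr.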
# [13] = qHTS assay to identify small molecule agonists of the sonic hedgehog signaling (Shh) pathway (AID 1259368; calls by dose curve; also: series mostly up to about 92 µM; nearly all actives have a fitted effect of over 15% in size)
# Procedure, shortened: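 NIH/3T3-derived 3T3Gli1-Luc cells carrying a stably integrated Gli1 response element–firefly luciferase reporter were plated, left 4 hr at 37 C, then given compounds in DMSO for 24 hr. Luminescence was read 30 min after adding luciferase reagent.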
# [14] = qHTS assay to identify small molecule antagonists of the sonic hedgehog signaling (Shh) pathway (AID 1259369; calls by dose curve; also: nearly all actives have a fitted effect of over 45% in size; also: potency is read from the fitted curve at half-maximal effect)
# Procedure, shortened: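 NIH/3T3-derived 3T3Gli1-Luc cells with stably integrated Gli1-Luc reporter were preincubated 4hr at 37 C, then given compounds in DMSO plus Shh conditioned medium and incubated 24hr. Firefly luciferase luminescence read after 30min reagent at room temperature.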
# [15] = molecular target: Estrogen receptor beta (Homo sapiens) (UniProt Q92731); test: qHTS assay to identify small molecule antagonists of the estrogen receptor beta (ER-beta) signaling pathway (AID 1259378; active = well fitted inhibition curve with a large enough effect in the signal ratio in the repeat runs, not every such curve was filed as active; the % refers to the signal ratio)
# Sequence of Estrogen receptor beta (Homo sapiens) (Q92731 whole entry, looked up): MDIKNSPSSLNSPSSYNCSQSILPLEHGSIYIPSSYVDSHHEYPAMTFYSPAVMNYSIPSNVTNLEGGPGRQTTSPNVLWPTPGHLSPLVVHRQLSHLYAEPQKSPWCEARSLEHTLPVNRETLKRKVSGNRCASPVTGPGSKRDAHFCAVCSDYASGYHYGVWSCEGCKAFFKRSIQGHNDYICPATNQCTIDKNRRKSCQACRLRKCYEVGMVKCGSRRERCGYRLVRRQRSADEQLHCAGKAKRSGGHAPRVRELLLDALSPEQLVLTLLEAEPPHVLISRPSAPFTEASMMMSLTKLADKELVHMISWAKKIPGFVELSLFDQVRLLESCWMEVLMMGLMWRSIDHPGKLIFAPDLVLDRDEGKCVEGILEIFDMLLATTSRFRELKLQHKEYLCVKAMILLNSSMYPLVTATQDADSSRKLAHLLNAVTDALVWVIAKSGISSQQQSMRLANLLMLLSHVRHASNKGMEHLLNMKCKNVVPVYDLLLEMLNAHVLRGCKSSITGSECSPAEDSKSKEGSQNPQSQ
# Procedure, shortened: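 ER-beta-UAS-bla HEK293T cells in 2% charcoal-stripped FBS medium treated with compound plus 1nM final 17-beta-estradiol for 16 hr at 37C. Beta-lactamase reporter read by FRET substrate fluorescence after 2 hours at room temperature.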
# [16] = qHTS assay to identify small molecule agonists of the androgen receptor (AR) signaling pathway in the presence of an antagonist - cell viability counter screen (AID 1259379); also: nearly all actives have a fitted effect of over 25% in size; also: potency is read from the fitted curve at half-maximal effect
# Procedure, shortened: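 MDA-kb2 human breast carcinoma cells (stable MMTV-luciferase, AR/GR responsive) were seeded 3,000 cells/well, pre-incubated 5 hr at 37C without CO2, then given 3.0uM nilutamide and compounds at 15 concentrations for 16 hr. Viability was read by CellTiter-Fluor fluorescence.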
# [17] = qHTS assay to identify small molecule agonists of the estrogen receptor beta (ER-beta) signaling pathway - cell viability counter screen (AID 1259380); also: nearly all actives have a fitted effect of over 30% in size; also: potency is read from the fitted curve at half-maximal effect
# Procedure, shortened: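 ER-beta-UAS-bla HEK293T cells in medium with 2% charcoal-stripped FBS were preincubated 6 hr at 37C, dosed with compound in DMSO for 16 hr, then after the bla read, CellTiter-Glo was added for 30 min at room temperature; luminescence recorded.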
# [18] = qHTS assay to identify small molecule antagonists of the estrogen receptor alpha (ER-alpha) signaling pathway using the BG1 cell line in the presence of 0.1 nM 17-beta-estradiol - cell viability counter screen (AID 1259241); also: nearly all actives have a fitted effect of over 40% in size
# Procedure, shortened: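 Estradiol-stimulated (0.1 nM) VM7Luc4E2 cells exposed to compounds 22 hr; viability measured by fluorescence of cleaved CellTiter-Fluor substrate after 30 min.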
# [19] = molecular target: Estrogen receptor beta (Homo sapiens) (UniProt Q92731); test: qHTS assay to identify small molecule agonists of the estrogen receptor beta (ER-beta) signaling pathway (AID 1259377; active = well fitted activation curve with a large enough effect in the signal ratio in the repeat runs, not every such curve was filed as active; the % refers to the signal ratio)
# Procedure, shortened: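 Read-out: beta-lactamase FRET fluorescence. Cell line: ER-beta-UAS-bla HEK293T in 2% charcoal-stripped FBS. Exposure: 16 hr at 37C. Substrate step: 2 h at room temperature.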
# [20] = qHTS assay to identify small molecule phospholipidosis (PLD) inducers (AID 1259344; active = well fitted curve in the direction sought with a large enough effect; an effect the other way counts as inactive or inconclusive)
# Procedure, shortened: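 HepG2 cells, 900/well, treated with compound plus LipidTOX Red for 24 h at 37 C; amiodarone positive and DMSO negative controls. Fixed with paraformaldehyde/Hoechst, then high-content imaging scored LipidTOX pit count and integrated intensity per well and per cell.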
Compound,outcome [1],Potency [2],Potency [3],outcome [4],Potency [5],Potency [6],outcome [7],Potency [8],Potency [9],outcome [10],Potency [11],Potency [12],outcome [13],Potency [14],Potency [15],Potency [16],Potency [17],Potency [18],Potency [19],outcome [20]
C=C(C)C(=O)O[C@H]1C[C@@H]2CC[C@@]1(C)C2(C)C,inactive,15.4 µM (active) and inactive,inactive,inactive,inactive,inactive,inactive,2.71 µM (active) and inactive,inactive,inactive,inactive,inactive,inactive,inactive,inactive,inactive,4.3 µM (active) and inactive,,,
CCCCCCCCCCCCc1ccccc1,inactive,inactive,inactive,inactive,inactive,inactive,inactive,,inactive,inactive,inactive,inactive,,inactive,,inactive,inactive,inactive,,
O=C(Oc1ccccc1)c1ccccc1,inactive,inactive,inactive,inactive,,inactive,inactive,,inactive,inactive,inactive,inactive,inactive,inactive,inactive,inactive,inactive,inactive,inactive,
CCCC(C)=O,inactive,inactive,inactive,inactive,inactive,inactive,inactive,,inactive,inactive,inactive,inactive,inactive,inactive,,inactive,inactive,inactive,,
O=C(O)c1ccc(C(=O)O)cc1,inactive,inactive,inactive,inactive,inactive,inactive,inactive,,inactive,inactive,inactive,inactive,inactive,inactive,,inactive,inactive,inactive,,
CC(C)(N)CO,inactive,inactive,inactive,inactive,,inactive,inactive,inactive,inactive,inactive,inactive,inactive,,inactive,inactive,inactive,inactive,inactive,inactive,
c1ccc2c(c1)ccc1ccccc12,inactive,inactive,inactive,inactive,,inactive,inactive,inactive,inactive,inactive,inactive,inactive,inactive,inactive,,inactive,inactive,inactive,,
CCC(O)OCCCOC (configuration not stated),inactive,inactive,inactive,inactive,inactive,inactive,inactive,,inactive,inactive,22.2 µM (active) and inactive,28 µM (active) and inactive,inactive,inactive,inactive,inactive,inactive,inactive,inactive,
O=C(O)CCCC[C@@H]1SC[C@@H]2NC(=O)N[C@@H]21,inactive,inactive,inactive,inactive,,inactive,inactive,inactive,inactive,inactive,inactive,inactive,inactive,inactive,inactive,inactive,inactive,inactive,inactive,inactive
O=C(O)c1cc(O)c(O)c(O)c1,inactive,inactive,inactive,inactive,,inactive,inactive,inactive,inactive,inactive,61.7 µM (active) and inactive,inactive,,27.6 µM (active) and inactive,,55 µM (active) and inactive,inactive,inactive,,inactive
Cc1cccnc1,inactive,inactive,inactive,inactive,,inactive,inactive,,inactive,inactive,inactive,inactive,inactive,inactive,inactive,inactive,inactive,inactive,inactive,
Cc1ccc(S(N)(=O)=O)cc1,inactive,inactive,inactive,inactive,,inactive,inactive,,inactive,inactive,inactive,inactive,inactive,inactive,,inactive,inactive,inactive,,
CN(C)CCOCCN(C)C,inactive,inactive,inactive,inactive,inactive,inactive and 49 µM (active),inactive,,inactive,inactive,inactive,inactive,inactive,inactive,inactive,inactive,inactive,inactive,inactive,

# Reference: PubChem BioAssay (Tox21)
